Assay [1] can be described thus: qHTS RealTime-Glo MT Cell Viability Assay in HepG2 cells - 40 hour (AID 1224870). Also: nearly all actives have a fitted effect of over 50% in size. The essentials: (§1)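 Real-time viability: cells seeded at 600 per well together with NanoLuc and cell-permeant prosubstrate, compounds added after 5 h incubation. Luminescence tracked at 0, 8, 16, 24, 32 and 40 h of exposure.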
The nature of assay [2]: A CellTox Green Cytotoxicity Assay to monitor cytotoxicity in HEK293 cells - 40 hour (AID 1224871). Also: nearly all actives have a fitted effect of over 45% in size. Also: potency is read from the fitted curve at half-maximal effect. Put shortly:
(§2)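 Cells (HEK293, 600/well) and dye reagent are dispensed together. After 5 h at 37 C, 23 nL compound is pinned in. Plates stay at 37 C for 40 h with fluorescence read at 0h, 8h, 16h, 24h, 32h and 40h.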

Assay [3] in a line: qHTS RealTime-Glo MT Cell Viability Assay in HepG2 cells - 8 hour (AID 1224873). Also: nearly all actives have a fitted effect of over 55% in size. The essentials: as §1
Background: qHTS replaces the single test concentration by a dilution series.

A short description of assay [4]: qHTS RealTime-Glo MT Cell Viability Assay in HEK293 cells - 40 hour (AID 1224874). Also: nearly all actives have a fitted effect of over 50% in size. Also: potency is read from the fitted curve at half-maximal effect. The settings on record: RealTime-Glo luminescence; max response: stronger effect = lower value. Put shortly: (§3)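 Real-time viability in HEK293: signal arises when living cells convert a prosubstrate for NanoLuc in the medium, so luminescence tracks viable cell number. Compound (23 nL, DMSO) added 5 h post-seeding; kinetic reads at 0–40 h, 37 C.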

Assay [5] in a line: A CellTox Green Cytotoxicity Assay to monitor cytotoxicity in HEK293 cells - 24 hour (AID 1224875). Also: series mostly up to about 77 µM; nearly all actives have a fitted effect of over 45% in size. Put shortly: as §2
The nature of assay [6]: A CellTox Green Cytotoxicity Assay to monitor cytotoxicity in HepG2 cells - 16 hour (AID 1224876). Also: nearly all actives have a fitted effect of over 45% in size. Also: potency is read from the fitted curve at half-maximal effect. The essentials: (§4)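 Cells and non-lytic dye reagent are dispensed together (600 HepG2 cells/well) and incubated 5 h before DMSO compound transfer. Kinetic fluorescence is then recorded in the same wells during 40 h at 37 C.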
A short description of assay [7]: qHTS RealTime-Glo MT Cell Viability Assay in HepG2 cells - 32 hour (AID 1224877). Also: nearly all actives have a fitted effect of over 55% in size. The essentials: (§5)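 HepG2 cells were seeded at 600 cells/well together with NanoLuc luciferase and a cell-permeant prosubstrate, preincubated 5 h at 37 C/5% CO2, then pin-dosed with compounds in DMSO. Nonlytic luminescence from viable cells was read at each time point.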
Assay [8] in a line: A CellTox Green Cytotoxicity Assay to monitor cytotoxicity in HepG2 cells - 24 hour (AID 1224878). Also: nearly all actives have a fitted effect of over 45% in size. Also: potency is read from the fitted curve at half-maximal effect. Put shortly: as §4
Assay [9] can be described thus: A CellTox Green Cytotoxicity Assay to monitor cytotoxicity in HepG2 cells - 40 hour (AID 1224879). Also: nearly all actives have a fitted effect of over 40% in size. Also: potency is read from the fitted curve at half-maximal effect. Put shortly: as §4
The nature of assay [10]: qHTS RealTime-Glo MT Cell Viability Assay in HEK293 cells - 0 hour (AID 1224880). Also: nearly all actives have a fitted effect of over 45% in size. Also: potency is read from the fitted curve at half-maximal effect. As to activity change, negative = cytotoxicity: top concentration of the series differs between compounds. Put shortly: as §3
Assay [11] is described as follows: A CellTox Green Cytotoxicity Assay to monitor cytotoxicity in HEK293 cells - 32 hour (AID 1224881). Also: nearly all actives have a fitted effect of over 40% in size. Put shortly: as §2
A short description of assay [12]: A CellTox Green Cytotoxicity Assay to monitor cytotoxicity in HepG2 cells - 0 hour (AID 1224882). Also: nearly all actives have a fitted effect of over 35% in size. Also: potency is read from the fitted curve at half-maximal effect. Put shortly:
as §4

Assay [13] is described as follows: A CellTox Green Cytotoxicity Assay to monitor cytotoxicity in HepG2 cells - 32 hour (AID 1224883). Also: nearly all actives have a fitted effect of over 50% in size. Also: potency is read from the fitted curve at half-maximal effect. The essentials:
as §4

Assay [14] is described as follows: A CellTox Green Cytotoxicity Assay to monitor cytotoxicity in HEK293 cells - 8 hour (AID 1224884). Also: nearly all actives have a fitted effect of over 35% in size. Also: potency is read from the fitted curve at half-maximal effect. Put shortly: as §2
Assay [15] in a line: qHTS RealTime-Glo MT Cell Viability Assay in HEK293 cells - 24 hour (AID 1224886). Also: top concentration of the series differs between compounds; nearly all actives have a fitted effect of over 50% in size. The essentials: (§6)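 HEK293 cells were seeded at 600 cells/well together with NanoLuc luciferase and cell-permeant prosubstrate, preincubated 5 h at 37 C/5% CO2, then given compound in DMSO by pintool. Luminescence from viable-cell prosubstrate reduction was read repeatedly over 40 h.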
Assay [16] in a line: qHTS RealTime-Glo MT Cell Viability Assay in HEK293 cells - 8 hour (AID 1224887). Put shortly: as §3
Assay [17] in a line: A CellTox Green Cytotoxicity Assay to monitor cytotoxicity in HEK293 cells - 16 hour (AID 1224888). Also: nearly all actives have a fitted effect of over 35% in size. The essentials:
as §2

Assay [18] in a line: qHTS RealTime-Glo MT Cell Viability Assay in HepG2 cells - 0 hour (AID 1224889). Also: nearly all actives have a fitted effect of over 50% in size. Also: potency is read from the fitted curve at half-maximal effect. Put shortly: as §5
Assay [19] is described as follows: qHTS RealTime-Glo MT Cell Viability Assay in HEK293 cells - 16 hour (AID 1224872). Put shortly:
as §6

Assay [20] can be described thus: qHTS RealTime-Glo MT Cell Viability Assay in HepG2 cells - 16 hour (AID 1224885). Also: nearly all actives have a fitted effect of over 50% in size. Put shortly: as §5

Values joined by “and” are separate entries in the source; they are usually repeats but may differ in a detail not shown here. Equal entries are not always repeated. Inconclusive results are not listed. Some structures have more than one record in an assay (separate samples or runs), and their calls can disagree. Active and inactive are the calls of the source. Calls follow the shape of the dose curve; as a rule, active = well fitted curve in the direction sought with a large enough effect in the repeat runs; inconclusive = weak or mixed curves; inactive = no such curve, though single readings can be large; an effect the other way counts as inactive or inconclusive.

Experimental findings from PubChem BioAssay (Tox21) are described below.
% is scaled to controls: 0 for no effect and ±100 for the full control effect.

`Nc1c[n+](N2CCOCC2)no1`: the Potency result in assay [1], in assay [2], in assay [3], in assay [5], in [6] and in [7] was “inactive” each time. Moreover, the Potency entry in assay [8], in assay [9], in [10], in assay [11], in [12] and in assay [13] was “inactive” in each case. Besides, the Potency result in assay [14], in [15], in assay [16], in assay [17] and in assay [18] was “inactive” in each case. In assay [4], the max response is 0.673% (inactive).

Regarding `CCc1nccnc1CC`, the values for the activity change, negative = cytotoxic in [1], in assay [7] and in assay [20] were -2.15% [at 15.8 µM] (inactive), -1.59% [at 15.8 µM] (inactive) and -1.18% [at 15.8 µM] (inactive), respectively. Further, the Potency entry in [2] and in assay [11] was “inactive” in each case. Further, the activity change, negative = cytotoxicity in assay [19] is 5.29% [at 15.8 µM] (inactive); in [10] it was -3.54% [at 15.8 µM] (inactive); in assay [15] it was 6.29% [at 15.8 µM] (inactive); in assay [16] it was -0.69% [at 15.8 µM] (inactive); in assay [18], -0.513% [at 15.8 µM] (inactive). For the same molecule, the max response in assay [4] was 3.61% (inactive). The activity change in assay [5] is -5.25% [at 15.8 µM, stronger effect = higher value] (inactive); in assay [17] it was -4.2% [at 15.8 µM, stronger effect = higher value] (inactive). For the same molecule, the cytotoxicity increase in assay [6] was 1.53% [at 15.8 µM] (inactive); in [9], 0.942% [at 15.8 µM] (inactive); in assay [13] it was 4.25% [at 15.8 µM] (inactive); in assay [14], -4.27% [at 15.8 µM] (inactive). Moreover, in assay [12], the cytotoxicity is -0.271% [at 15.8 µM] (inactive).

Take `CC(C)CNCC(C)C`: the Potency result in assay [1], in [2], in assay [3], in [5], in [6] and in assay [7] was “inactive” in each case. Further, the Potency result in assay [8], in [9], in assay [10], in assay [11], in assay [12] and in [13] was “inactive” each time. The Potency result in assay [14], in [15], in [16], in assay [17] and in [18] was “inactive” in each case. Also, the max response in [4] was 0.947% (inactive).

On to `ClC(Cl)(Br)Br`, for which the Potency result in assay [1], in [2], in assay [19], in [6], in assay [7] and in assay [9] was “inactive” throughout. For the same molecule, the Potency entry in assay [10], in assay [11], in assay [12], in assay [13], in assay [14] and in assay [20] was “inactive” each time. For the same molecule, the Potency entry in [15], in [16], in assay [17] and in assay [18] was “inactive” in each case.

In the case of `CCC=O`, the Potency result in assay [1], in assay [2], in assay [3], in assay [5], in [6] and in [7] was “inactive” in each case. Moreover, the Potency entry in assay [9], in [10], in assay [11], in [12], in [13] and in assay [14] was “inactive” each time. The Potency result in [20], in assay [15], in [16], in assay [17] and in [18] was “inactive” each time. In assay [4], the max response was 5.02% (inactive).

Turning to `CCO[Si](CCC1CCC2OC2C1)(OCC)OCC` (stereo not drawn), the Potency result in assay [1], in assay [2], in [3], in [5], in assay [6] and in [7] was “inactive” each time. Further, the Potency entry in [8], in assay [9], in assay [10], in [11], in [12] and in [13] was “inactive” each time. For the same molecule, the Potency result in assay [14], in assay [15], in assay [16], in assay [17] and in assay [18] was “inactive” each time. Moreover, the max response in assay [4] is 14.1% (inactive).

Regarding `N=c1nc(N2CCCCC2)cc(N)n1O`, the Potency entry in [1], in assay [2], in [19], in [5], in assay [6] and in assay [7] was “inactive” in each case. Moreover, the Potency entry in assay [9], in [10], in assay [11], in [12], in [13] and in assay [14] was “inactive” in each case. Also, the Potency entry in assay [20], in assay [15], in assay [16], in [17] and in assay [18] was “inactive” throughout. Also, the max response in [4] was -2.32% (inactive).

With `O=c1n(CCO)c(=O)n(CCO)c(=O)n1CCO`, the Potency result in assay [1], in [19], in assay [7], in assay [10], in assay [20] and in assay [16] was “inactive” in each case. In assay [18], the Potency entry is “inactive”. The Potency entry is “inactive and 38.9 µM (active)” in assay [2]; “inactive and 38.9 µM (active)” in assay [6]; “inactive and 38.9 µM (active)” in assay [8]; “inactive and 43.6 µM (active)” in assay [9]; “inactive and 43.6 µM (active)” in assay [12]; “inactive and 38.9 µM (active)” in assay [13]. Moreover, the Potency entry in assay [14] is “inactive and 43.6 µM (active)”. Further, the max response in [4] was -3.8% (inactive) and 5.95% (inactive).

Regarding `CC(=O)OCC(=O)[C@@]1(O)CC[C@H]2[C@@H]3CCC4=CC(=O)CC[C@]4(C)[C@H]3C(=O)C[C@@]21C`, the Potency result in assay [1], in assay [2], in assay [19], in assay [6], in [8] and in assay [9] was “inactive” each time. The Potency result in [11], in assay [12], in assay [13], in assay [14], in assay [20] and in assay [16] was “inactive” each time. The Potency entry in [17] is “inactive”. Moreover, the max response in [4] was -9.91% (inactive). Further, the figures for the Potency in assay [10] and in assay [18] were 6.01 µM (active) and 1.07 µM (active), respectively.

`N[C@@H](C(=O)N[C@@H]1C(=O)N2C(C(=O)O)=C(Cl)CS[C@H]12)c1ccccc1`: the activity change, negative = cytotoxic in assay [1] was 0.227% [at 6.97 µM] (inactive); in [7], 1.49% [at 6.97 µM] (inactive); in assay [20], 1.78% [at 6.97 µM] (inactive). Further, the cytotoxicity increase in assay [2] was 2.56% [at 6.97 µM] (inactive); in [6], -14% [at 6.97 µM] (inactive); in assay [9], -14.3% [at 6.97 µM] (inactive); in [11], -0.855% [at 6.97 µM] (inactive); in [13], -17.5% [at 6.97 µM] (inactive); in [14], 0.155% [at 6.97 µM] (inactive). Also, the activity change, negative = cytotoxicity is 12.8% [at 6.97 µM] (inactive) in [19]; 12.5% [at 6.97 µM] (inactive) in [10]; 7.93% [at 6.97 µM] (inactive) in assay [15]; 11.8% [at 6.97 µM] (inactive) in assay [16]; 1.57% [at 6.97 µM] (inactive) in assay [18]. The cytotoxicity in assay [12] is -11.9% [at 6.97 µM] (inactive). Besides, the activity change in assay [17] is 1.42% [at 6.97 µM, stronger effect = higher value] (inactive).

Turning to `C=COCC1CCC(CO)CC1` (stereo not drawn), the Potency result in [1], in assay [2], in assay [19], in assay [6], in [7] and in assay [8] was “inactive” throughout. Also, the Potency result in [9], in [10], in assay [11], in assay [12], in assay [13] and in [14] was “inactive” throughout. The Potency result in assay [20], in [15], in assay [16], in assay [17] and in [18] was “inactive” throughout. Besides, the max response in assay [4] was 11.5% (inactive).

`CC1=CC(C)C(C=O)CC1` (stereo not drawn): the Potency result in [1], in assay [2], in assay [19], in [5], in [6] and in [9] was “inactive” in each case. The Potency result in assay [10], in [11], in [12], in [13], in assay [14] and in [20] was “inactive” in each case. Moreover, the Potency entry in assay [15], in [16], in assay [17] and in assay [18] was “inactive” in each case. Moreover, in assay [4], the max response was -0.371% (inactive).

As for `CC(C)(c1ccc(O)cc1)c1ccc(O)cc1`, the Potency entry in assay [1], in [3], in assay [5], in assay [6], in assay [7] and in assay [8] was “inactive” throughout. Also, the Potency entry in [9], in [10], in assay [11], in [12], in [13] and in assay [14] was “inactive” throughout. Besides, the Potency result in assay [16], in assay [17] and in [18] was “inactive” throughout. Moreover, the Potency entry in assay [2] was “inactive and 17.7 µM (active)”; in [4], 48 µM (active).
